IDE cell activ: IDE (human) activation, cell-based | activation, % at 5.96 µM | P14735 | HEK cells, FAbeta-B cleavage, fluorescence polarization; 0% vehicle, 100% cell-free pure enzyme wells | actives 0.073% (n = 340,000);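 active means activation above the mean of all tested compounds plus 3 SD, set per screening campaign, cut at about 17% in these data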
Cardiac RTF inh: cardiac RTF calcium desensitization. actives 0.12% (n = 340,000). P19429+P45379. AID 493244. inhibition, % at 7.15 µM. IANBD-labeled cardiac RTF, Ca2+ fluorescence;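 active means inhibition above the mean inhibition of all tested compounds plus 3 SD, cut at about 17% in these data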;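 further: assay run at fixed EC70 calcium of 1.6 mM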
IDE cell inh: inhibits human insulin-degrading enzyme in HEK cells. FAbetaB cleavage, fluorescence polarization. actives 0.41% (n = 320,000). inhibition, % at 5.59 µM;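 active means percent inhibition above the average of all tested compounds plus 3 SD, set per screening campaign, cut at about 16% in these data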;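 further: IDE supplied by intact live HEK cells; FP after avidin binding of uncleaved biotin substrate so inhibition keeps polarization high; 0% = DMSO wells and 100% = 60 µM reference IDE inhibitor Ii1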
RTF Ca sens act: cardiac RTF calcium sensitization; P19429+P45379; actives 0.24% (n = 340,000); IANBD-labeled TnC RTF fluorescence at EC20 calcium; 0% EC20 calcium, 100% full calcium; activation, % at 7.2 µM; AID 493008;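 active means activation above the mean over all tested compounds plus 3 SD, cut at about 30% in these data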;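 further: rise in fluorescence read as greater calcium sensitivity of cardiac thin filaments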
Keap1-Nrf2 PPI: Keap1-Nrf2 (human) interaction inhibition; Q14145; Keap1 Kelch-Nrf2 peptide fluorescence polarization, 1536-well; inhibition, % at 9.4 µM; actives 0.15% (n = 340,000); AID 504523; in the data active means inhibition above about 12%;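 further: human Keap1 Kelch domain with fluorescein labeled Nrf2 9mer peptide probe; 0% = neutral control wells and 100% = peptide positive control; higher means more block of Keap1 binding to Nrf2 peptide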
Target sequence (Q14145 whole entry, looked up, the tested form may be a part): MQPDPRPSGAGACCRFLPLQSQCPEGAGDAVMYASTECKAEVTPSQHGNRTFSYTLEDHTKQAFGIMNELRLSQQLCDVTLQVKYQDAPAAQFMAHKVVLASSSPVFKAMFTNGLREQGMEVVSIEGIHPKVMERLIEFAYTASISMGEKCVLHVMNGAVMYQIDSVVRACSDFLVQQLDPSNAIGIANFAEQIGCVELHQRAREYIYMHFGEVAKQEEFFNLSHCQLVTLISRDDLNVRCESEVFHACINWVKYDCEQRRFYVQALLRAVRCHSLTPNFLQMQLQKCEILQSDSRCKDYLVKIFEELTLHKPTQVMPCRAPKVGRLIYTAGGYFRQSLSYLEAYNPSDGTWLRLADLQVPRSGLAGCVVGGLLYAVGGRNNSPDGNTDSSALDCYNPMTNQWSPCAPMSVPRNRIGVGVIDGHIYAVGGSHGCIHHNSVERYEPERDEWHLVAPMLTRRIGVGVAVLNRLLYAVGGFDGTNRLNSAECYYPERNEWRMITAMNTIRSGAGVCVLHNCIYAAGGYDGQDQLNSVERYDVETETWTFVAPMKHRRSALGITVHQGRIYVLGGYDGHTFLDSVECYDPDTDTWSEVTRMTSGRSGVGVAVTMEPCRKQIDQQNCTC
C-LANA FP: blocks KSHV LANA C-terminal domain binding to DNA; inhibition, % at 9 µM; AID 504423; MBP-C-LANA/FAM-LBS DNA binding, fluorescence polarization; actives 0.078% (n = 340,000);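 active means highest replicate inhibition at or above 60% at 9 µM, even if other replicates fall short; inactive means all replicates below 60% inhibition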;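 further: 0% = neutral control wells and 100% = 4 µM acridine orange control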
Keap1 TSA: binds and thermally shifts human Keap1 Kelch domain; actives 8% (n = 400); shares compounds with Keap1-Nrf2 PPI; Keap1 Kelch thermal shift, delta Tm; active compounds read high; max delta Tm, degrees C; in the data active means max delta Tm above about 0.48 degrees C
Dye-only ctr: dye artifact in Keap1 thermal shift counter-screen; shares compounds with Keap1-Nrf2 PPI; 140 tested, under 10 active; delta Tm, degrees C (test concentration not listed); AID 651858; Sypro Orange dye-only thermal melt, no protein, delta Tm; top dose 26 µM;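 active means at highest dose tested, delta Tm positive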
Numbers without * were called inactive; / = no result given. A selection: hits, their analogues and other compounds. The true share with any hit is near 0.81%.

SMILES	IDE cell activ	Cardiac RTF inh	IDE cell inh	RTF Ca sens act	Keap1-Nrf2 PPI	C-LANA FP	Keap1 TSA	others
Cc1ccc(S(=O)(=O)NCC(=O)OCC(=O)Nc2ccc3c(c2)OCCO3)cc1	1	-19	2	7	32*	27	-0.16	Dye-only ctr=-22
N#CC1=C(N)Oc2ccc3ccc(O)cc3c2C1c1ccsc1 (stereo not drawn)	-8	-106	/	99*	17*	87*	-0.12
O=C1c2ccccc2-c2onc3ccc(Oc4ccccc4)c1c23	-17	-56	9	31*	56*	11	-0.07	Dye-only ctr=-30
CCCN1CNC(=S)N(c2cc(C)ccc2C)C1	2	-8	8	-2	13*	2	-0.1
Oc1cc(NCCN2CCOCC2)cc2cccnc12	-1	-10	1	0	18*	11	-0.12
Brc1ccc(CNCC2CCCO2)cc1 (stereo not drawn)	1	4	-1	-2	0	1	/
O=C(CSc1ccsc1[N+](=O)[O-])N1CCN(c2ccccc2)CC1	-9	-11	10	-7	-1	-1	/
C/C(CC(=O)Nc1cc(C)ccn1)=N\NC(=O)c1ccc(C(C)(C)C)cc1	-1	-19	-5	-2	-3	-1	/
Cc1nnc(SCC2=C(C(=O)O)N3C(=O)C(NC(=O)COc4ccccc4)C3SC2)s1 (stereo not drawn)	4	-1	/	3	-4	2	/
CCC(C(=O)NC1C(=O)N2C(C(=O)O)=C(CSc3nnc(C)s3)CSC12)c1ccccc1 (stereo not drawn)	-5	-12	5	8	30*	17	-0.12	Dye-only ctr=-26
Cc1ccc(S(=O)(=O)N2CCOCC2)cc1NC(=O)CSc1nnnn1C	8	-2	-1	0	-2	0	/
Cn1c(SCC(=O)c2cc(Cl)c(Cl)s2)nnc1-c1ccco1	/	/	8	/	32*	19	-0.2
O=C(COC(=O)/C=C/c1cccc(Cl)c1)NC1CC1	-3	-11	-2	2	24*	11	-0.09	Dye-only ctr=-23
Cc1ccc(C2=CC(c3cccs3)n3nnnc3N2)cc1 (stereo not drawn)	-2	-1	1	5	35*	33	-0.06	Dye-only ctr=-26
Cc1ccc(NC(=O)Cn2nnc3ccccc3c2=O)cc1	1	-11	5	-2	5	2	/
O=C(NCc1cccc(F)c1)c1cccc2c1C(=O)c1ccc(N3CCCC3)cc1S2(=O)=O	-5	-85	13	76*	15*	31	-0.02
Cc1ccc(-c2csc(NC(=O)c3cccc(S(=O)(=O)N4CCN(C)CC4)c3)n2)cc1	9	-3	-2	-1	0	-1	/
CCN1CCN(S(=O)(=O)c2ccc(Cl)c(C(=O)NC3CCC(C)CC3)c2)CC1 (stereo not drawn)	-1	-2	1	-1	29*	13	-0.09	Dye-only ctr=-25
COc1ccc(Nc2nc3ccccc3nc2-n2nc(C)cc2C)cc1	3	3	2	-5	43*	14	-0.16
O=c1[nH]cnc2onc(-c3ccc(F)cc3)c12	6	-1	1	-3	2	4	/
Cc1oc2c(cc(NS(=O)(=O)c3ccc(C(C)C)cc3)c3ccccc32)c1C(=O)O	-2	-18	5	22	20*	35	0.52*
O=C(COc1ccc(Br)cc1)NCCCN1CCCC1=O	4	11	-6	-2	-2	0	/
O=C(CCCCl)NC(=S)Nc1ccc(N2CCOCC2)cc1	/	/	-6	/	33*	15	-0.14	Dye-only ctr=-22
O=C(CCN1C(=O)/C(=C/c2ccco2)SC1=S)Nc1ccc(O)cc1C(=O)O	-3	-7	/	0	13*	63*	0.29
Cc1onc(-c2ccccc2Cl)c1C(=O)N(C)Cc1ccccc1	4	4	/	-3	0	-1	/
SMILES	IDE cell activ	Cardiac RTF inh	IDE cell inh	RTF Ca sens act	Keap1-Nrf2 PPI	C-LANA FP	Keap1 TSA	others
O=C(COc1ccccc1)Nc1ccncc1Cl	8	-6	8	-3	4	0	/
N=c1c(C(=O)NC2CCCC2)cc2c(=O)n3ccccc3nc2n1C1CCCCC1	-2	6	2	0	17*	17	-0.06
O=C(CSc1nc(Nc2ccccc2)nc(N2CCOCC2)n1)Nc1ccc([N+](=O)[O-])cc1	3	0	6	6	0	-2	/
Cn1c(SCc2nc3ccccc3[nH]2)nnc1-c1ccccn1	6	-12	8	1	1	2	/
Cc1ccc(/C=C2/SC(=O)NC2=S)o1	2	-28	/	24	25*	31	0.73*
CCOC(=O)c1ccc(Cl)c(NC(=O)c2ccc(-c3ccccc3)cc2)c1	1	6	1	5	-1	0	/
COc1ccc(NC(=S)N2CCN(Cc3ccc(C)cc3)CC2)cc1	-1	6	-1	0	26*	-1	-0.07	Dye-only ctr=-30
C=CCOC(=O)C1=C[C@H](c2csc3ccccc23)C[C@H](OCc2ccc(CO)cc2)O1	2	-18	-2	-3	17*	44	-0.19	Dye-only ctr=-27
Cn1nc(-c2ccccc2)c2nc3ccccc3nc21	-3	-9	1	52*	54*	33	-0.08	Dye-only ctr=-28
COc1ccc(CCNC(=O)Cn2nnc(-c3ccccc3F)n2)cc1OC	3	6	1	8	0	2	/
COc1[nH]c(/N=C/c2ccccc2)c(C#N)c1C#N	4	-175	-5	106*	78*	102*	-0.04
COC(=O)c1ccccc1NC1=C/C(=N\S(=O)(=O)c2ccc(C(=O)O)cc2)c2ccccc2C1=O	4	-12	0	-3	14*	10	1.4*	Dye-only ctr=8.1*
COc1ccc(NC(=O)CSc2ccc3c4c(cccc24)C(=O)c2ccccc2-3)cc1	-9	-18	2	27	-1	1	/
COCCn1c(=O)c2c(nc3n2CC(C)CN3CCc2ccccc2)n(C)c1=O (stereo not drawn)	0	5	4	-4	2	0	/
Cc1c(NC(=O)CC2NC(=O)NC2=O)c(=O)n(-c2ccccc2)n1C (stereo not drawn)	/	/	4	/	/	/	/
Nc1cccc2cc(S(=O)(=O)O)ccc12	-1	6	/	-11	15*	73*	0.24
Cc1ccc(NC(=O)c2ncn(CC(=O)N[C@H](CO)Cc3c[nH]c4ccccc34)n2)cc1C	4	-3	/	-5	-1	1	/
COc1ccc(C2CC(=O)Oc3cc(O)ccc32)cc1 (stereo not drawn)	-2	-3	/	-3	1	-2	/

Compound activity (PubChem)
